# Data as given in PubChem BioAssay (NCATS).
# Where “and” joins values, the source holds several entries; their conditions need not be identical. Equal entries are not always repeated. Inconclusive results are not listed. Calls of active or inactive are those of the source. The call rests on the fitted dose curve; in most records, active means well fitted inhibition curve with a large enough effect; inconclusive means small, poorly fitted or top-dose-only effect; inactive means flat fitted curve, though single readings scatter.
# Experiment: Primary qHTS for inhibitors of nuclear receptor binding SET domain protein 2 (NSD2) in an isogenic RCH-ACV NSD2 p.E1099K mutant (9B) (AID 1645876); further: nearly all actives have a fitted effect of over 70% in size
# Details: RCH-ACV (leukaemia line) NSD2 E1099K (9B) viability, CellTiter-Glo, 72 h; series mostly up to 44.9 µM
# Potency means the concentration at half of the fitted maximal effect.
row,SMILES,Potency
1,Cc1c(C2=CCN(C(=O)N(C)C(C)C)CC2)nnn1-c1cccnc1F,inactive
2,C/C=C(\C)C(=O)O[C@H]1C=C(CO)C(=O)[C@H](OC(C)=O)[C@H]1C(C)C,2.84 µM (active)
3,CC(C)Oc1ccc(-c2cnc3c(-c4ccnc5ccccc45)cnn3c2)cc1,inactive
4,Cn1ccc(NC(=O)c2cc(Oc3ccc(C(=O)N4CCC4)c(F)c3)c3c(c2)OC(C)(C)C3)n1,inactive
5,CC1CCCC(O)CC(=O)c2c(O)cc(O)cc2CC(=O)O1 (centres undefined),8.01 µM (active)
6,C/C1=C\[C@@H](C)C[C@@H](C)[C@@H](Cc2cnco2)OC(=O)/C(C)=C/[C@@H](C)C[C@@H](C)[C@@H](Cc2cnco2)OC1=O,1.78 µM (active)
7,Cc1nc2ccc(-n3ncc(C(=O)c4cc5ccccc5[nH]4)c3N)cc2[nH]1,3.25 µM (active) and 2.63 µM (active)
8,O=c1cc(NCCCN[C@@H]2CCOc3c(Br)cc(Br)cc32)[nH]c2ccsc12,20.5 µM (active)
9,O=C(Nc1ccnc(NC(=O)C2CC2)c1)c1c(Cl)cccc1Cl,2.95 µM (active)
10,COc1ccc2c(c1O[C@H]1CCNC1)CCC2,inactive
11,C/C(=C/CO)CCC1C(C)CCC2C(C)(C)CCCC12C (centres undefined),inactive
12,Cc1cc(F)c(C(=O)Nc2cccc(-c3nncn3C(C)C)n2)cc1-n1cnc(C2CC2)c1,11.8 µM (active)
13,c1ccc(-c2ccc(CNc3nc(-c4ccccn4)nnc3-c3ccccc3)cc2)cc1,2.95 µM (active)
14,C=C[C@]1(C)C[C@H](O)[C@H]2C(=C)C(=O)O[C@@H]2[C@H]1C(=C)CO,18.3 µM (active)
15,O=C(Nc1cccc(C(F)(F)F)c1)Nc1ccc(Br)cc1-c1nn[nH]n1,inactive
16,CC(=O)OC1CC(C)C2(CCC3(CC(=O)OC3O)O2)C2(C)CCCC(C)(C)C12 (centres undefined),inactive
17,CCC/C=C\C=C/CCc1cc(O)c([C@@H]2O[C@H](CO)[C@@H](O)[C@H](O)[C@H]2O)c(O)c1C(=O)OC,inactive
18,CC(=O)Nc1nc(C)c(-c2nc(N3CCCC(O)C3)no2)s1 (centres undefined),0.916 µM (active)
19,Nc1nc2c(ncn2C2OC3COP(=O)(O)OC3C2O)c(=O)[nH]1 (centres undefined),inactive
20,CC(=O)C=C=C1C(C)(C)CC(O)CC1(C)O[C@@H]1O[C@H](CO[C@H]2OC[C@](O)(CO)[C@H]2O)[C@@H](O)[C@H](O)[C@H]1O (some centres undefined),inactive

row,SMILES,Potency
1,C=C1CC[C@@H]2[C@](C)(CO)[C@H](O)CC[C@@]2(C)[C@@H]1C/C=C1/C(=O)OCC1O (some centres undefined),14.5 µM (active)
2,C=CCNC1=C2C[C@@H](C)C[C@H](OC)[C@H](O)[C@@H](C)/C=C(\C)[C@H](OC(N)=O)[C@@H](OC)/C=C\C=C(/C)C(=O)NC(=CC1=O)C2=O,3.32 µM (active)
3,CC(=O)O[C@H]1CC(C)(C)CC2[C@]13CO[C@@]21CCC2[C@@]4(C)CC[C@H](O[C@@H]5OC[C@H](O[C@@H]6O[C@H](CO)[C@@H](O)[C@H](O)[C@H]6O[C@@H]6OC[C@@H](O)[C@H](O)[C@H]6O)[C@H](O)[C@H]5O[C@@H]5O[C@H](CO)[C@@H](O)[C@H](O)[C@H]5O)[C@@](C)(CO)C4CC[C@@]2(C)[C@]1(C)C[C@H]3O (some centres undefined),2.45 µM (active)
4,CS(=O)(=O)Nc1cc2occ(NC=O)c(=O)c2cc1Oc1ccccc1,inactive
5,CC1CCCC[C@H]2C(=O)C=C[C@H](O)[C@@H]2CC(=O)O1 (some centres undefined),3.25 µM (active)
6,COc1cc(CCO)ccc1O[C@@H]1O[C@H](CO)[C@@H](O)[C@H](O)[C@H]1O,inactive
7,Cn1cc(-c2cnn3c(N)c(Br)c([C@@H]4CCCNC4)nc23)cn1,1.15 µM (active) and 3.72 µM (active)
8,COc1cc(F)c(F)c(Nc2ccc(I)cc2F)c1NS(=O)(=O)C1(CC(O)CO)CC1 (centres undefined),18.3 µM (active)
9,NC(=O)c1cnc(N[C@@H]2CCCC[C@H]2N)nc1Nc1cccc(-n2nccn2)c1,0.649 µM (active)
10,C=C1C(=O)O[C@H]2/C=C(/C)[C@@H](OC(C)=O)C/C=C(\C)C[C@@H](OC(=O)/C(=C/C)COC(=O)/C(=C/C)CO)[C@@H]12,1.78 µM (active)
11,COc1cc(C(C)=O)c(OC)c2c1OC(C)(C)C=C2,inactive
12,CCC(CC)(NC(=O)C(C)C)C(=O)N[C@@H](CCCN=C(N)N)C(=O)NC1(C(=O)NC(c2ccc(F)cc2)c2ccc(F)cc2)CCCC1,inactive
13,COC(=O)C1=CO[C@@H](O[C@@H]2O[C@H](CO)[C@@H](O)[C@H](O)[C@H]2O)[C@H]2[C@@H]1C=C[C@]21C=C([C@H](C)OC(=O)/C=C/c2ccc(O)cc2)C(=O)O1,0.383 µM (active)
14,CC(C)(C)C1CCN(C(=O)n2ncc(C(O)(c3ccccc3)c3ccccc3)n2)CC1,20.5 µM (active)
15,C=C(C)C(=O)O[C@H]1/C(C=O)=C\CC/C(CO)=C/[C@H]2OC(=O)C(=C)[C@@H]2[C@@H]1OC,11.3 µM (active)
16,CC1=CC2/C=C(\C)CCC(O)C(=O)C(O)CC(=O)C23C(=O)NC(CC(C)C)C3C1C (centres undefined),11.2 µM (active)
17,C=C1C(=O)O[C@@H]2C[C@H](C)C3=CC(=O)[C@H](O)[C@@]3(C)C[C@H]12,25.8 µM (active)
18,c1cc(-c2cnn3cc(-c4ccc(N5CCNCC5)cc4)cnc23)c2cccnc2c1,5.25 µM (active)
19,O=c1ccc2ccc(OCCCCN3CCN(c4cccc5sccc45)CC3)cc2[nH]1,14.5 µM (active)
